In PubChem BioAssay AID1063 (University of Pittsburgh Molecular Library Screening Center, 2008):
The campaign covered roughly 200,000 compounds. About 18,000 (9%) were called active. The sample as a whole holds a higher share of actives than the screen did. A number with no mark means an inactive call. Cut-off read from the data, not from the text of the source: active = inhibition above about 50%; inactive = the rest.

Assay: Leishmania major promastigote growth inhibition, primary screen (AID 1063);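 note: promastigotes grown with compound for 44 hours at 28 °C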
Details: Leishmania major promastigotes, resazurin fluorescence viability; at 10 µM; hits give high values
`Cc1cc(=O)[nH]c(N/N=C/c2c(C)nn(-c3ccccc3Cl)c2Cl)n1` showed an inhibition of -2.53%. For `CC(C)NC(=S)NN=C1CCCCCCCCCCC1`, the inhibition was 18.9%. Work on `COc1ccc(OCC(=O)N2CCN(C(=O)COc3ccccc3)CC2)cc1` yielded an inhibition of -5.93%. With `COC(=O)CSc1nccc(-c2cccs2)n1` the inhibition was 1.92%. For `CCC(=O)N1CCC(C(N)=O)(N2CCCCC2)CC1`, the inhibition was 0.56%. For `CCOc1ccc(NC(=O)NNC(=O)c2ccc(Cl)cc2Cl)cc1`, the inhibition was -5.16%. `Cc1cccc(N2CCN(C(=O)c3ccccc3NC(=O)C3CCCCC3C(=O)O)CC2)c1` (stereo not drawn) gave an inhibition of -7.46%. In the case of `O=C(C1CCN(S(=O)(=O)c2ccc(Br)s2)CC1)N1CCN(C2CCCCC2)CC1`, the inhibition is reported as 59.6% (active). Work on `COc1cc(NS(=O)(=O)c2ccc(NC(=O)c3ccc(S(=O)(=O)N4CCCCC4)cc3)cc2)ncn1` yielded an inhibition of -2.97%. `COC(=O)c1ccccc1NC(=O)CN(Cc1ccc(Cl)cc1)S(C)(=O)=O` gave an inhibition of 36.9%. Work on `CN1CCN(S(=O)(=O)c2cccc(C(=O)O)c2)CC1` yielded an inhibition of -1.21%. Work on `CCc1ccc(CN(C)C(=O)CCc2nnc(-c3ccc(-c4ccccc4)cc3)o2)nc1` yielded an inhibition of 25.8%. With `Cc1nn(CC(=O)Nc2nc3ccccc3s2)c(C)c1[N+](=O)[O-]` the inhibition was 50.5% (active). `CC1=NN(C(=O)c2ccc(Br)cc2)C(O)(c2ccccc2)C1` (stereo not drawn) gave an inhibition of -9.77%. `CCNC(=O)CC1C(=O)N(c2ccc(F)cc2)C(=O)N1CCc1sccc1C` (stereo not drawn) gave an inhibition of -7.58%. Compound `CC(C)N(C)C(=O)CCc1nnc(CCc2c[nH]c3ccccc23)o1` has an inhibition of -3.38%. In the case of `COc1cccc(NC(=O)C(C)Oc2ccccc2)c1` (stereo not drawn), the inhibition is reported as -5.27%. With `COc1cc(OC)c(/C=N/NC(=O)c2ccc([N+](=O)[O-])cc2)cc1Br` the inhibition was -7.92%. Compound `CCOC(=O)C1(S(=O)(=O)c2ccccc2)CCN(Cc2ccccc2)CC1` has an inhibition of 1.91%. For `Nc1cccc(-c2cc(-c3ccccc3)nc(-c3cccc(N)c3)n2)c1`, the inhibition was 64% (active). For `CCc1nnc(NC(=O)CSc2nnnn2-c2cccc(C(C)=O)c2)s1`, the inhibition was -4.47%. For `O=C(c1cccc(S(=O)(=O)Nc2ccccc2Cl)c1)N1CCN(C(=O)c2ccco2)CC1`, the inhibition was -0.85%. With `Cc1ccc(/C=N/NC(=O)C2=NNC(c3ccccc3)(c3ccccc3)C2)c(O)c1` the inhibition was 100% (active). With `Cc1ccc(C(=O)NC(=S)NCCN2CCOCC2)cc1` the inhibition was 65.4% (active). With `CCn1c(/C=C/c2ccc([N+](=O)[O-])o2)nc2ccccc2c1=O` the inhibition was 100% (active). For `COc1ccc(C(=O)CSc2nnc(NC(=O)C3CC(=O)N(c4cccc(OC)c4)C3)s2)cc1` (stereo not drawn), the inhibition was 56.9% (active). For `Cc1ccc(-c2nc(C#N)c(NCCCn3ccnc3)o2)cc1`, the inhibition was 2.16%. `COc1cccc(OC)c1C(=O)Nc1ccc(N2CCCCC2)cc1` showed an inhibition of -1.53%. With `O=C(O)C1CC(=O)N(Cc2cccnc2)C1` (stereo not drawn) the inhibition was -7.68%. With `CCNC(=S)NNC(=O)C1CCN(Cc2ccccc2)CC1` the inhibition was -3.47%. Work on `Cc1cc(Br)ccc1NC(=O)C1CCCO1` (stereo not drawn) yielded an inhibition of -3.76%. Work on `CCN(CC)S(=O)(=O)c1ccc(N2CCOCC2)c(NC(=O)C2COc3ccccc3O2)c1` (stereo not drawn) yielded an inhibition of 26.2%. In the case of `CCC(C)(C)n1nnnc1C(c1cccs1)N1CCN(Cc2ccccc2)CC1` (stereo not drawn), the inhibition is reported as 50.4% (active). With `N#Cc1ccc(C(c2nnnn2CCc2ccccc2)N2CCCCCC2)cc1` (stereo not drawn) the inhibition was 16.3%. In the case of `CCC(C)(C)c1ccc(OCC(=O)N(C)C)c(C(C)(C)CC)c1`, the inhibition is reported as 18.1%. Compound `Cn1cccc1/C=C1\SC(=O)N(CC(=O)Nc2ccc(F)cc2)C1=O` has an inhibition of -0.17%. Work on `Cc1ccc2nc(Nc3ncc4c(n3)CC(C)(C)CC4=O)nc(C)c2c1` yielded an inhibition of 9.71%. `COc1ccc(/C=N/NC(=O)C(C)N(c2ccc(OC)cc2)S(C)(=O)=O)cc1` (stereo not drawn) showed an inhibition of 4.55%. With `CN(C)c1ccc(/C=N/N(Cc2ccccc2)c2ccccc2)cc1` the inhibition was 3.58%. In the case of `O=C(CSc1nnc(-c2cccs2)n1-c1ccccc1)N1CCN(C(=O)c2ccco2)CC1`, the inhibition is reported as -10.5%. Compound `CC1CCN(C(=S)c2cccc(O)c2)CC1` has an inhibition of 0.69%. Work on `N/C(=N\OC(=O)CCCC(=O)O)c1ncc(C(F)(F)F)cc1Cl` yielded an inhibition of -0.94%. With `O=C(NC1CCN(Cc2ccccc2)CC1)c1ccccc1F` the inhibition was 62.4% (active). In the case of `Cc1ccc(NC(=O)O/N=C/c2cccc([N+](=O)[O-])c2)cc1`, the inhibition is reported as -3.19%. `O=C(c1ccc(Cl)c([N+](=O)[O-])c1)N1CCN(c2ccccc2)CC1` showed an inhibition of -0.23%. In the case of `Cc1ccc(N/N=C2\COC(C)(C)CC2=O)cc1`, the inhibition is reported as 0.62%. Work on `COc1cccc(NC(=O)CN(C)C(C)C(=O)Nc2ccc(C#N)cc2)c1` (stereo not drawn) yielded an inhibition of 5.24%. With `O=S(=O)(c1ccc(OCC(O)CN2CCN(c3ccccc3Cl)CC2)cc1)N1CCOCC1` (stereo not drawn) the inhibition was 68.2% (active). Work on `Cc1nn(-c2ccccc2)c(Cl)c1C(=O)Nc1ccccc1` yielded an inhibition of 1.56%. `Cc1ccc2nc(-c3ccc(NC(=O)c4cccnc4)cc3)oc2c1` showed an inhibition of -5.33%. For `COC(=O)C(NS(=O)(=O)c1ccc(F)cc1)c1ccccc1` (stereo not drawn), the inhibition was -1.84%. Work on `Oc1c(C(c2ccccn2)N2CCOCC2)ccc2cccnc12` (stereo not drawn) yielded an inhibition of 5.34%. `CCN(CC)Cc1nc2sc(C)c(C)c2c(=O)[nH]1` gave an inhibition of -6.68%. `Cc1cc2cc(CNC(=O)c3cccs3)ccc2[nH]1` showed an inhibition of -4.21%. For `O=C(CN1CCN(C(=O)c2cccc(F)c2)CC1)Nc1ccccc1F`, the inhibition was -5.19%. With `S=C(Nc1cccc(Br)c1)N1CCn2cccc2C1c1cccnc1` (stereo not drawn) the inhibition was 91.2% (active). `O=C(CNCc1ccc(Cl)cc1)Nc1cccc(C(=O)O)c1` gave an inhibition of 1.28%. `Cc1ccc(C(=O)Nc2cccc3ncccc23)cc1[N+](=O)[O-]` gave an inhibition of 0.51%. `COCCn1c(Cc2cccn2C)nnc1SCC(=O)Nc1nccs1` gave an inhibition of 1.7%. For `Cc1nn(CC2CC2)c(=O)n1N(C)c1ncc(C(F)(F)F)cc1Cl`, the inhibition was 74.1% (active). For `Cc1cccc(OCCC(=O)Nc2cc(S(=O)(=O)N3CCCCC3)ccc2N2CCOCC2)c1`, the inhibition was 22%. `COC(=O)c1ccc(NC(=O)CSc2nnc(CNc3ccc(OC)cc3)n2C)cc1` showed an inhibition of 9.68%. For `Cc1ccc(OCc2n[nH]c(=S)n2-c2ccc(C)cc2)cc1`, the inhibition was 1.58%. With `COc1cc(/C=C/C(=O)OCC(=O)N2CCOCC2)ccc1OCC#N` the inhibition was -11.6%. With `CC(=O)c1c(C)[nH]c(C(=O)OCC(=O)Nc2cc(S(=O)(=O)N3CCCCC3)ccc2C)c1C` the inhibition was 95.4% (active). For `N=c1c2c3c(sc2ncn1N)CCCC3`, the inhibition was -4.1%. Work on `CCOC(=O)c1[nH]ncc1CN1CCCC(C(=O)c2ccc(OC)cc2C)C1` (stereo not drawn) yielded an inhibition of 1.77%. With `O=C(Nc1cccc(F)c1)N1C2CCC1CC(O)(c1cccnc1)C2` (stereo not drawn) the inhibition was 4.96%. With `O=C(CSc1cccc2cccnc12)N/N=C/c1cccnc1` the inhibition was 101% (active). `COc1ccc(CN2CCN(Cc3cn(C)nc3-c3ccccc3)CC2CCO)c(C)c1C` (stereo not drawn) gave an inhibition of -0.96%. In the case of `CCc1c(C)nc2c(OC)cccc2c1Cl`, the inhibition is reported as -3.45%. `O=C(CC12CC3CC(CC(C3)C1)C2)NCc1ccco1` gave an inhibition of -4.33%. `Cc1ccnc(N2CCCC(C(=O)Nc3cc(F)ccc3C)C2)n1` (stereo not drawn) showed an inhibition of -1.61%. In the case of `O=C(O)[C@@H]1CCCN1c1ncnc2sc3c(c12)CCC3`, the inhibition is reported as -0.86%. Compound `Cc1ccccc1CN1C[C@@H]2C[C@@H](c3cn(C)nc3-c3ccccc3)N3CCC[C@@]23C1=O` has an inhibition of 9.77%. With `CC(=O)Nc1ccc(OCC(O)CN2CCN(c3ccccc3Cl)CC2)cc1` (stereo not drawn) the inhibition was -1.4%. For `O=C(CCN1CCc2ccccc2C(O)(c2ccccc2)C1)c1ccc2c(c1)OCCO2` (stereo not drawn), the inhibition was 95.3% (active). With `Cc1cc(C)cc(OCC(=O)Nc2nc3ccc([N+](=O)[O-])cc3s2)c1` the inhibition was -2.84%. With `C=CCOc1ccc(Cl)cc1CNCCCN1CCOCC1` the inhibition was 69.1% (active). Work on `COc1ccccc1N1CCN(CCCCOc2ccc(F)cc2)CC1` yielded an inhibition of -5.52%. Compound `Cc1ccc(-c2csc(-c3c[nH]c4ccccc34)n2)cc1` has an inhibition of -3.69%. In the case of `OCCC1CN(Cc2ccccc2-c2ccco2)CCN1Cc1ccsc1` (stereo not drawn), the inhibition is reported as 9.42%. In the case of `COc1ccccc1CN(C)c1nnnn1-c1ccccc1`, the inhibition is reported as 6.46%. With `Cc1nc2ccc(NC(=S)N3CCC(C)CC3)cc2nc1C` the inhibition was -1.44%. Work on `CCCCC(CCC(=O)Nc1ccc(C(=O)OCC)cc1)C(=O)O` (stereo not drawn) yielded an inhibition of -9.84%. For `COc1ccc(C(=O)Nc2nc(-c3ccc(S(=O)(=O)N4CCOCC4)cc3)cs2)cc1`, the inhibition was 80.4% (active). `CN(C)S(=O)(=O)c1cccc(NC(=S)N/N=C/C(=O)c2ccccc2)c1` showed an inhibition of 2.84%. Compound `COc1ccc(C(=O)NC2CCN(C(=S)NCCc3ccccc3)CC2)cc1` has an inhibition of -3.89%. In the case of `CN(C)c1ccc(CNC2C3CC4CC(C3)CC2C4)cc1` (stereo not drawn), the inhibition is reported as 75.6% (active). With `CN(c1ccc(OCC(=O)OCC(=O)Nc2cccc([N+](=O)[O-])c2)cc1)S(=O)(=O)c1ccc(F)cc1` the inhibition was -5.95%. `C=C(C)COc1ccc(-c2n[nH]c(C)c2-c2ccccc2OC)c(O)c1` showed an inhibition of -7.88%. Compound `O=C(NCc1nnc(SCC(=O)N2CCCc3ccccc32)o1)c1ccccc1F` has an inhibition of -5.95%. Compound `COC(=O)c1ccc(NC(=S)NN2CCOCC2)cc1` has an inhibition of -9.83%.
